Compound activity deposited in PubChem BioAssay by National Center for Advancing Translational Sciences (NCATS).
KB-V1 MDR tox: KB-V1 MDR subline cytotoxicity; KB-V1 MDR cells viability, CellTiter-Glo, 72 h; Potency, µM (doses to about 46.1 µM), hits mostly cytotoxic; actives 3.4% (n = 400,000); AID 1347076; further: nearly all actives have a fitted effect of over 60% in size
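Compound-treated KB-V1 multidrug-resistant cells, 72 h, 37 degrees C; viability by CellTiter-Glo. Fitted qHTS curves give the values.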
HT1080 IDH1KD tx: kills HT-1080 cells with IDH1 knockdown | HT-1080 IDH1 knockdown viability, ATP luminescence, 48 h | Potency, µM (titrated, usually from 46.1 µM), usual class: cytotoxic | actives 2% (n = 360,000) | AID 686971
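After a 2 h attachment period, IDH1KD HT-1080 cells took pin-transferred compound for 48 h at 37 °C; ATP-based luminescence after 10 min room-temperature reagent incubation reported viability.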
KB-3-1 cytotox: KB-3-1 parental cell cytotoxicity | KB-3-1 viability, CellTiter-Glo ATP luminescence, 72 h | Potency, µM (highest dose often 46.1 µM), usual class: cytotoxic | actives 1.4% (n = 400,000); further: nearly all actives have a fitted effect of over 60% in size
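KB-3-1 parental drug-naive adenocarcinoma cells in DMEM/10% FBS, incubated 72 h at 37 C with pin-transferred compounds across a concentration series. Viability by CellTiter-Glo luminescence; concentration-response curves fitted after normalization.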
MCF10A rerep: induces DNA re-replication in MCF 10a normal breast cells; Potency, µM (series often up to 46.1 µM), actives largely listed as activators; MCF 10A DNA re-replication, Hoechst nuclear intensity, 48 h; actives 2.9% (n = 350,000); further: nearly all actives have a fitted effect of over 50% in size
SW480 rerep: DNA re-replication induction in SW480 cells; SW480 DNA re-replication, Hoechst DNA content imaging, 48 h; Potency, µM (series often up to 46.1 µM), usual class: activators; actives 1.8% (n = 340,000); further: nearly all actives have a fitted effect of over 55% in size
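Per well, 250 cells were exposed to pinned compound for 48 hr. Nuclear DNA was visualised with Hoechst (40 min, 37 C) and total object intensity recorded by fluorescence scanning.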
HT1080NT lethal: kills 2HG-producing HT-1080-NT fibrosarcoma cells; HT-1080-NT fibrosarcoma viability, CellTiter-Glo ATP luminescence, 48 h; Potency, µM (top dose mostly 46.1 µM), actives largely listed as cytotoxic; actives 1.6% (n = 360,000); AID 686970;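 further: NT is the 2HG producing partner of a matched IDH1 knockdown line; nearly all actives have a fitted effect of over 55% in size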
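HT-1080-NT; 750 cells/well; 5% FBS RPMI; 48 h compound, 37 degrees C; CellTiter-Glo luminescence; curve fitting and curve-class assignment.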
Each line names hits and unclear results; the compound was inactive in the other large screens. Only some compounds are listed: those with a hit (about 7.9% of all), similar ones and a draw of the others. The call rests on the fitted dose curve; in most records, active means well fitted curve in the direction sought with a large enough effect; inconclusive means small, poorly fitted or top-dose-only effect, or another doubt; inactive means no such curve, though single readings can be large; an effect the other way counts as inactive or inconclusive.

Cc1ccc(C)c(NC(=O)C(=O)NCCc2csc(-c3cccc(F)c3)n2)c1	none (no result: HT1080 IDH1KD tx, MCF10A rerep, SW480 rerep, HT1080NT lethal)
O=C(Cc1ccc(Cl)cc1)Nc1ccc(-c2cc3ccccc3oc2=O)c(Cl)c1	KB-V1 MDR tox 2.3µM, HT1080 IDH1KD tx 6.5µM, KB-3-1 cytotox 1.3µM, MCF10A rerep 2.3µM, SW480 rerep 7.3µM, HT1080NT lethal 6.5µM
COc1ccc(C(CNC(=O)Cc2ccc(-c3ccccc3)cc2)N(C)C)cc1 (centres undefined)	HT1080 IDH1KD tx 20.6µM, MCF10A rerep inconclusive, SW480 rerep 18.4µM, HT1080NT lethal 18.4µM
C=CC(=O)N1CCC[C@@H](n2nc(-c3ccc(Oc4ccccc4)cc3)c3c(N)ncnc32)C1	KB-V1 MDR tox 22µM, KB-3-1 cytotox inconclusive (no result: HT1080 IDH1KD tx, MCF10A rerep, SW480 rerep, HT1080NT lethal)
CCOC(=O)c1c(NC(=O)C(NCCN(C)C)c2ccccc2)sc2c1CCCC2 (centres undefined)	HT1080 IDH1KD tx 18.4µM, KB-3-1 cytotox inconclusive, MCF10A rerep 18.4µM, SW480 rerep inconclusive, HT1080NT lethal inconclusive
Cc1c(C)n(CC(O)CNCCO)c2ccccc12 (centres undefined)	none
CCOC(=O)C(NC(=O)Nc1ccc(F)cc1)(OCC)C(F)(F)F (centres undefined)	none
Cc1cccc(S(=O)(=O)c2c(N)n(-c3ccccc3)c3nc4ccccc4nc23)c1	KB-V1 MDR tox 2.9µM
CCOC(=O)C1=C(c2ccccc2)NC(=S)NC1c1cccc([N+](=O)[O-])c1 (centres undefined)	KB-V1 MDR tox 14.6µM
CCOc1ccc(C(=O)c2cn(CC(=O)Nc3ccc(OC)cc3)c3cc4c(cc3c2=O)OCCO4)cc1	none (no result: HT1080 IDH1KD tx, MCF10A rerep, SW480 rerep, HT1080NT lethal)
c1ccc(CNc2nc(-c3cccs3)nc3ccccc23)cc1	HT1080 IDH1KD tx 18µM, MCF10A rerep inconclusive, HT1080NT lethal inconclusive
CN(C)C(CNC(=O)c1ccc(-c2ccccc2)cc1)c1ccccc1 (centres undefined)	HT1080 IDH1KD tx 16.4µM, SW480 rerep inconclusive, HT1080NT lethal 16.4µM
O=C(Oc1c(Cl)cc(Cl)c2cccnc12)N1CCOCC1	none
Cc1ccccc1CSCC(=O)NC1CCCC1	none
Cc1cccc(OCc2nnc(SCC(=O)Nc3ccc(C)cc3C)o2)c1	KB-V1 MDR tox inconclusive (no result: HT1080 IDH1KD tx, MCF10A rerep, SW480 rerep, HT1080NT lethal)
O=C(Nc1cccc(-n2cccn2)c1)C1CCCN(Cc2cc3ccccc3[nH]2)C1 (centres undefined)	HT1080 IDH1KD tx inconclusive, MCF10A rerep 21µM, SW480 rerep inconclusive, HT1080NT lethal inconclusive
Cc1ccccc1-c1nc(CNC(=O)Nc2ccccc2)c(C)o1	none (no result: HT1080 IDH1KD tx, MCF10A rerep, SW480 rerep, HT1080NT lethal)
COc1ccc(-c2nnc(SCC(=O)N(Cc3ccccc3)C(C)(C)C)o2)cc1OC	KB-V1 MDR tox 9.2µM, KB-3-1 cytotox inconclusive, MCF10A rerep inconclusive
Cc1nc2ccccc2n1CCc1nc2c3ccccc3nc(SCc3ccc(F)cc3)n2n1	none (no result: HT1080 IDH1KD tx, MCF10A rerep, SW480 rerep, HT1080NT lethal)
CCCCCCCCN1C(=O)C(O)=C(C(C)=O)C1c1ccccn1 (centres undefined)	KB-V1 MDR tox 16.4µM
COc1ccc(S(=O)(=O)N2CCCCCC2)cc1C(=O)N(C)Cc1ccc(C(C)(C)C)cc1	KB-V1 MDR tox inconclusive, HT1080 IDH1KD tx inconclusive, KB-3-1 cytotox inconclusive, MCF10A rerep 18µM, HT1080NT lethal inconclusive
COc1ccc(S(=O)(=O)N2CCC(C)CC2)cc1N(C)S(=O)(=O)c1ccccc1	SW480 rerep inconclusive (no result: KB-V1 MDR tox, KB-3-1 cytotox)
O=S1(=O)N=C(Sc2ccc3c(c2)OCCO3)c2ccccc21	none (no result: HT1080 IDH1KD tx, MCF10A rerep, SW480 rerep, HT1080NT lethal)
O=C1C=C(Nc2ccc(Cl)cc2Cl)CC(c2ccco2)C1 (centres undefined)	KB-V1 MDR tox 7.31µM, HT1080 IDH1KD tx 2.31µM, KB-3-1 cytotox 6.51µM, MCF10A rerep inconclusive, SW480 rerep 16.4µM, HT1080NT lethal 3.66µM
c1ccc(CCn2c(SCc3ccccc3)nnc2-c2ccncc2)cc1	none
O=C(CCl)N(c1ccccc1)C1CCS(=O)(=O)C1 (centres undefined)	KB-V1 MDR tox inconclusive, HT1080 IDH1KD tx 18µM, MCF10A rerep inconclusive, SW480 rerep 16µM, HT1080NT lethal inconclusive
COC(=O)[C@H](Cc1ccccc1)NC(=O)/C=C/[C@H]1O[C@@H](n2ccc(=O)[nH]c2=O)[C@H](O)[C@@H]1O	none (no result: MCF10A rerep, SW480 rerep)
COc1ccc(/C=C2\SC(=S)NC2=O)cc1OS(=O)(=O)c1ccc(NC(C)=O)cc1	HT1080 IDH1KD tx 16µM, MCF10A rerep inconclusive, HT1080NT lethal 21µM
